48 compounds from PubChem BioAssay AID624287 (National Center for Advancing Translational Sciences (NCATS), 2012) can be followed below.

The structures appear in SMILES notation. Among all 340,000 compounds or so, about 420 (0.12%) were called active. Where a call stands in place of a potency, no number is given. Another 10% or so got no clear call; they are omitted. For the sample, actives were picked, then their nearest neighbours and some compounds at random. Unmarked numbers belong to inactive results. The call rests on the fitted dose curve; in most records, active means well fitted activation curve with a large enough effect; inconclusive means small, poorly fitted or top-dose-only effect, or another doubt; inactive means no such curve, though single readings can be large or run the other way; cell line not stated here.
Potency means the concentration at half of the fitted maximal effect.

The assay in a line: qHTS for Agonist of gsp, the Etiologic Mutation Responsible for Fibrous Dysplasia/McCune-Albright Syndrome: qHTS. Further: nearly all actives have a fitted effect of over 60% in size.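 On activation (cAMP increase): phosphodiesterase inhibitor Ro 20-1724 added with compounds to block cAMP breakdown.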 The following applies: gsp mutant cells, cAMP HTRF, 30 min; series mostly up to 76.9 µM. The text has this:
McCune-Albright syndrome (MAS) is a rare disease caused by somatic mutations in Gsgsp), a widely expressed protein central in signal transduction from G-coupled protein receptors (GPCRs). The disease symptoms are diverse, owing to the fact that the patients are mosaics with varying degrees of tissue involvement. Greater than 90% of the mutations in Gs in MAS occur at the R201 position and are equally divided between R201H and R201C. The R201 residue is central in the intrinsic GTPase activity of Gs and the H and C mutations lead to loss of, or impairment of, the GTPase activity. The intrinsic GTPase activity is necessary to terminate the interaction between Gs and adenylate cyclase, and to terminate the cAMP-mediated signaling of the given GPCR pathway. Thus, these activating mutations lead to ligand-independent activation of GPCR pathways. The tissue phenotype is determined by the role of Gs in the function of a given cell, and excess Gs/cAMP signaling in that cell. For example, pituitary somatotrophs overproduce growth hormone in a growth hormone releasing hormone-independent fashion, and gigantism/acromegaly ensues. Skeletal stem cells in the bone marrow behave as if they are under constant parathyroid hormone stimulation and fail to differentiate into osteoblasts and osteocytes, and proliferate as immature osteogenic cells and lead to the marrow fibrosis of fibrous dysplasia of bone. The goal of this project is to identify molecules with stimulatory activity at gsp mutations that will not only allow for in-depth study of the underlying molecular and cellular pathophysiology, but also serve as compounds from which drugs to treat FD/MAS can be developed NIH Chemical Genomics Center [NCGC] NIH Molecular Libraries Probe Centers Network [MLPCN] MLPCN Grant: IRP-FT-DE-2011-01 Assay Submitter (PI): Michael Collins, NIDCR
1.#Seed 2000 cells/well in 6 ul DMEM 10% FBS, 1% Pen/Strep, 0.5 mg/ml G418 2.#Incubate 16-24 hr at 37C, 5% CO2, 95% humidity 3.#Aspirate leaving 1 ul residual volume 4.#Dispense 5 ul/well DPBS + 1 mM CaCl2, 0.5 mM MgCl2, 0.05% BSA, 0.005% Tween 20 5.#Aspirate leaving 2 ul residual volume 6.#Dispense 23 nl/well compounds in DMSO 7.#Dispense 1 ul/well 300 uM Ro-20174 in DMEM 10% FBS 8.#Incubate 30 min at 37C, 5% CO2, 95% humidity 9.#Dispense 1.5 ul/well HTRF reagent: cAMP-d2 in lysis buffer 10.#Dispense 1.5 ul/well HTRF reagent: anti-cAMP antibody-K in lysis buffer 11.#Incubate 30 min at room temperature 12.#Detect HTRF signal using EnVision plate reader
On the technique in general: Quantitative high-throughput screening tests each substance at several concentrations.
For the compound `O[C@H]1C[C@H](c2ccc(Cl)cc2)N(Cc2cccs2)C[C@@H]1n1cc(C2CC2)nn1`, the Potency result was “inactive”.
Same read-out and setting: the entry for `CC1=C(C(=O)N2CCOCC2)CC(CC(=O)NCCN2CCOCC2)C(=O)N1CCC1=CCCCC1` (stereo not drawn) is “inactive”; for `COc1ccccc1-c1n[nH]nc1C1=CC(=O)CC(C)(C)C1` it is “inactive”; for `COc1ccc(CN2C(=O)C(CC(=O)NCCN3CCOCC3)CC(C(=O)N(C(C)C)C(C)C)=C2C)cc1` (stereo not drawn) it is “inactive”.
The same measure, in the same setting: with `CC(C)NC(=O)Nc1ccc2c(c1)C(=O)N([C@H](C)CO)C[C@H](C)[C@@H](CN(C)Cc1ccc(C(F)(F)F)cc1)OCCCC[C@@H](C)O2` the entry was “inactive”.
Regarding `COc1cccc(/C=C2\SC(=S)N(CCCC(=O)N3CCOCC3)C2=O)c1`, the Potency entry is “inactive”.
For the compound `COc1ccc(-c2cnc3c(c2)C(=O)N([C@H](C)CO)C[C@@H](C)[C@H](CN(C)Cc2ccccc2)O3)cc1`, the Potency entry is “inactive”.
In the case of `COc1cc2nnn(-c3ccncc3)c2cc1OC`, the Potency result was “inactive”.
With `C[C@H]1CN([C@@H](C)CO)C(=O)c2cc(-c3ccccc3F)cnc2O[C@H]1CN(C)C(=O)C1CCOCC1`, the Potency entry is “inactive”.
Regarding `COc1ccc(S(=O)(=O)N2CCC(C(=O)NCCC(=O)Nc3ccccc3OC)CC2)cc1`, the Potency entry is “inactive”.
As for `Cc1ccc(S(=O)(=O)/N=C2\C=C(NS(=O)(=O)c3ccc(C)cc3)C(=O)c3ccccc32)cc1`, the Potency entry was “inactive”.
Consider `CC(=O)Nn1cc2c(=O)n(C)c(=O)n(C)c2c1`, for which the Potency is 7.94 µM (active).
Consider `CCOC(=O)CNC(=O)CSc1ccc2nnc(-c3cccnc3)n2n1`, for which the activation (cAMP increase) is 37.7% [at 15.4 µM].
In the case of `CC1CC(NC(=S)N(C)C)CC(C)(C)C1` (stereo not drawn), the Potency entry was “inactive”.
For the compound `COCOCCn1cc(CN2CCS(=O)(=O)N(Cc3ccc(-c4ccccc4)cc3)C(CC(C)C)C2=O)nn1` (stereo not drawn), the Potency entry is “inactive”.
Consider `CCCc1ccc(S(=O)(=O)N2CCN(C(=O)c3cc(C)on3)CC2)cc1`, for which the Potency result was “inactive”.
Regarding `Cc1ccc(-c2ccc(CN3C(C)C(=O)N(Cc4cn(CCC5OCCCO5)nn4)CCS3(=O)=O)cc2)cc1` (stereo not drawn), the Potency result was “inactive”.
On the same count and under the same terms, the entry for `Cc1ccc(C=O)c([B-](F)(F)F)c1` is “inactive”.
On to `O=C(COC(=O)CCc1c[nH]c2ccccc12)Nc1cccc(Cl)c1`, for which the Potency result is “inactive”.
`Cc1ccccc1-c1ccc2c(c1)O[C@@H](CN(C)Cc1ccc(C(=O)O)cc1)[C@@H](C)CN([C@H](C)CO)S2(=O)=O`: the Potency result is “inactive”.
On to `C[C@H]1NS(=O)(=O)c2cc(Cl)ccc2O[C@@H]1c1ccccc1`, for which the Potency entry is “inactive”.
On to `CC1=C(C(=O)N2CCOCC2)CC(CC(=O)NCC2CCCCC2)C(=O)N1Cc1ccc(F)cc1` (stereo not drawn), for which the Potency entry was “inactive”.
Same read-out and setting: the entry for `COc1ccc(S(=O)(=O)N2CCN(CC(=O)N3CCNC3=O)CC2)cc1OC` is “inactive”; for `N#CCCC(C#N)(c1cccnc1)N1CCOCC1` (stereo not drawn) it is “inactive”.
Same read-out and setting: with `O=C(OCC(=O)N1CCCCCC1)c1cccc(Cl)c1Cl` the entry was “inactive”; with `O=Cc1cn(CCOc2ccc(F)cc2)c2ccccc12`, “inactive”.
Still for that read-out and setting: the entry for `CCN(Cc1ccncc1)C(=S)Nc1ccccc1C` is “inactive”.
In the case of `CC1C(=O)N(Cc2cn(CC3CCCCC3)nn2)CCS(=O)(=O)N1Cc1ccc(-c2cccc(N(C)C)c2)cc1` (stereo not drawn), the Potency result is “inactive”.
Same read-out and setting: with `CCN(CC)C(=O)C1=C(C)N(Cc2ccc(C(C)(C)C)cc2)C(=O)C(CC(=O)NCc2cccc3ccccc23)C1` (stereo not drawn) the entry was “inactive”; with `CC1CCCC(NC(=O)COC(=O)c2ccccc2C(=O)N(C)C2CCCCC2)C1C` (stereo not drawn), “inactive”; with `CCN(CC)C(=O)C1=C(C)N(Cc2ccc(OC)cc2)C(=O)C(CC(=O)NCCCCc2ccccc2)C1` (stereo not drawn), “inactive”.
On to `CC1CN(C(=O)c2cccc(NS(=O)(=O)c3ccc(Br)cc3)c2)CC(C)O1` (stereo not drawn), for which the Potency result was “inactive”.
Same read-out and setting: with `C[C@@H]1CN([C@@H](C)CO)C(=O)c2cc(NS(C)(=O)=O)ccc2O[C@@H](C)CCCCO[C@H]1CN(C)C(=O)Nc1ccc2c(c1)OCO2` the entry was “inactive”; with `CC1CCCC(C)N1C(=O)COC(=O)c1ccccc1C(=O)c1ccccc1` (stereo not drawn), “inactive”.
Still for that read-out and setting: with `CCOc1ccc(S(=O)(=O)NCCC(=O)NNC(=O)c2ccc(F)cc2)cc1` the entry was “inactive”; with `COc1ccc(OC)c(NC(=O)C2CCCN2S(=O)(=O)c2ccc3c(c2)CC(C)N3C(C)=O)c1` (stereo not drawn), “inactive”; with `O=C(O)c1ccccc1NC(=O)c1ccccc1-c1ccccc1C(=O)O`, “inactive”.
With `CC1(C)NC(=O)N(CC(=O)Nc2ccc(-c3ccccc3)cc2)C1=O`, the Potency result was “inactive”.
With `CCN(CC)C(=O)C(C)N1c2cccc3cccc(c23)S1(=O)=O` (stereo not drawn), the Potency result was “inactive”.
Regarding `COC(=O)c1ccccc1NC(=S)NC(=O)c1ccccc1F`, the Potency entry was “inactive”.
`CCOC(=O)C(=Cc1ccccc1)C(=O)c1ccccc1`: the Potency result was “inactive”.
With `O=C(NN=Cc1ccc2c(c1)CCC2)c1ccccc1O`, the Potency entry was “inactive”.
For `COc1ccc([C@H]2N[C@]3(CCCN(Cc4ccco4)C3=O)[C@H]3C(=O)N(C)C(=O)[C@@H]23)cc1`, the Potency entry is “inactive”.
Regarding `CSc1ncnc2c1ncn2CCCNCC(C)c1ccccc1` (stereo not drawn), the Potency entry is “inactive”.
Consider `O=C(COC(=O)/C=C/c1ccc(Cl)cc1)NC1CCS(=O)(=O)C1` (stereo not drawn), for which the Potency result is “inactive”.
Same read-out and setting: the entry for `O=C(C[C@H]1C[C@H]2c3cc(NS(=O)(=O)c4ccc(F)cc4)ccc3O[C@H]2[C@H](CO)O1)NCc1cc(F)ccc1F` is “inactive”; for `CCOC(=O)C1CCN(C(=O)c2ccc3c(=O)n4nc(Nc5ccccc5CC)sc4nc3c2)CC1` it is “inactive”.
In the case of `Cc1ccc(C(=O)NC(C)C(c2cccs2)N2CCOCC2)cc1C` (stereo not drawn), the Potency result was “inactive”.
